High-throughput results: PubChem, National Center for Advancing Translational Sciences (NCATS)
CtBP-E1A blk – inhibitors of CtBP/E1A interaction; 0.49% of 340,000 active; AlphaScreen GST-E1A/His-CtBP binding, 1536-well; stronger effect = lower value; activity change, % (concentration not given with the values); AID 651724
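Homogeneous bead-based format: GST-tagged E1A captured on glutathione donor beads, His-tagged CtBP on nickel acceptor beads; compounds precede bead addition by 2 h at 37 °C.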
pAkt inh – blocks phosphorylation of Akt. Neuro2A IGF-stimulated pAkt S473 HTRF, 20 min; stronger effect = lower value. activity change, % for hits at 50 µM. 0.32% of 360,000 active; in the data active means activity change below about -80%; inconclusive means mostly about -51% to -80%
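Single-point screen (50 µM final compound) in Neuro2A cells stimulated 20 min with 6 nM IGF at 37 deg C. After lysis, Ser473-phosphorylated Akt read by HTRF (ex 330 nm, em 615/665 nm) as the 665/615 ratio.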
Six1-Eya2 blk – Six1/Eya2 interaction inhibition; AID 651725; 0.56% of 360,000 active; Q15475+O00167; activity change, % (no concentration beside the values); AlphaScreen GST-Six1/His-Eya2 binding, biochemical; stronger effect = lower value
Target sequence (O00167 whole entry, looked up): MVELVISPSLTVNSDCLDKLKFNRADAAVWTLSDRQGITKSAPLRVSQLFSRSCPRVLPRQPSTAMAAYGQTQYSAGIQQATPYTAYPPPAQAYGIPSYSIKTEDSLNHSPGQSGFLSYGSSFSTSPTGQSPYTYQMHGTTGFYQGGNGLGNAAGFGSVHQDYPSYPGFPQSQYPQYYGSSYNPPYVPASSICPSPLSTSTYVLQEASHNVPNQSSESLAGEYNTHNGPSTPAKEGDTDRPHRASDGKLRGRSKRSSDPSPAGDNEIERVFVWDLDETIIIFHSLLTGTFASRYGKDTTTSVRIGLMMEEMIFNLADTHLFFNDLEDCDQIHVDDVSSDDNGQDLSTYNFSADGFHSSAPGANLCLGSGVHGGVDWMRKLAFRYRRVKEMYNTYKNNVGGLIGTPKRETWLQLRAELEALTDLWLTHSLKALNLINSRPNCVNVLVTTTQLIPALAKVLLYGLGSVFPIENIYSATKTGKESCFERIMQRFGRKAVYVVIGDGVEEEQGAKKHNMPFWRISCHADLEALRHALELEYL
Target sequence (Q15475 whole entry, looked up): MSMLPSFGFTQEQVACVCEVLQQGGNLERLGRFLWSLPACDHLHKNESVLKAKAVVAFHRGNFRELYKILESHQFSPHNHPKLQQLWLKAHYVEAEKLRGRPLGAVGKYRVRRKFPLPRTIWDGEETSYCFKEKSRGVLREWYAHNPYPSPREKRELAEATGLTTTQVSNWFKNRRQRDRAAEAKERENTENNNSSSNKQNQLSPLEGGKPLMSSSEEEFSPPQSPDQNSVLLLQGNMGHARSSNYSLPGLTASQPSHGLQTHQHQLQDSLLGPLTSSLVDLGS
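AlphaScreen luminescence read after one hour at 37 °C in darkness. Pin-transferred compounds met GST-Six1 and His-Eya2 protein (5X stock 250 nM/500 nM) plus glutathione donor and Ni-chelate acceptor beads (5X, 50 ug/mL).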
CCT chaperon mod – changes cytosolic chaperonin activity; purified chaperonin ATPase assay, HTRF ADP detection, 30 min; activity change, % (concentration not given with the values), hits read low; 0.3% of 360,000 active; in the data active means activity change below about -30%
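First, chaperonin was dispensed at 40 nM or 20 nM final depending on batch activity. Next, compounds were pinned at 76 uM and ATP added at 10 uM. After 30 min at 37 °C, ADP detection reagents ran 30 min at ambient temperature.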
* = called active by the depositor; i = inactive; ? = inconclusive; . = not tested or not shown. Compounds with a hit are over-represented: about 1.2% of the library has one in this group of screens. Unless noted, no stated cut-off is given here; in the data, active means activity change below about -65%; inconclusive means mostly about -30% to -63%; inactive means weaker than that. On the % scale 0 is the no-effect control and ±100 the full control effect.

SMILES	CtBP-E1A blk	pAkt inh	Six1-Eya2 blk	CCT chaperon mod
COc1ccc(C(CNC(=O)COc2cccc(C(F)(F)F)c2)N2CCCC2)cc1 (stereo not given)	-0.7	i	-2.2	1.4
COc1cc([N+](=O)[O-])cc(/C=N/NC(=O)CSc2ccccn2)c1O	-91.0*	i	-81.6*	-1.4
Cc1ccc(OCCCC(=O)NCc2ccco2)cc1	-0.2	i	-1.5	-2.1
CCOc1ccc(CCNC(=O)C2CCC(=O)N2CCc2ccccc2)cc1OCC (stereo not given)	-6.1	-82.0%*	2.8	-4.5
O=C(Cc1csc(N2CCOCC2)n1)N/N=C/c1ccc(O)c(O)c1O	?	i	-73.4*	-2.1
COc1ccc(-c2csc(NC(=O)C3CSC4(C)CCC(=O)N34)n2)c(OC)c1 (stereo not given)	2.0	i	-21.3	0.0
Cc1cc(OCC(=O)N[C@@H](CSCc2ccccc2)C(=O)O)c2c(C)c(C)c(=O)oc2c1	-10.8	i	-25.7	-1.1
CC(C)(C)c1cc(=O)n2c(C#N)c(C#N)nc2[nH]1	0.4	-89.2%*	-3.6	0.5
CCOC(=O)C1C(=O)NC(N2CCN(Cc3ccccc3)CC2)=NC1c1ccco1 (stereo not given)	0.1	i	1.2	-2.2
Cc1cc([N+](=O)[O-])nn1Cc1ccc(C(=O)N/N=C/c2ccc(F)cc2)cc1	-5.7	i	-0.2	-0.9
Cc1onc(-c2ccccc2)c1C(=O)Nc1ccccc1N1CCOCC1	2.1	i	-5.7	0.6
Clc1ccccc1CN1CCC(Cc2ccccc2)CC1	-4.1	i	4.8	-1.8
COC(=O)[C@@]1(Cc2ccc(OC)cc2)[C@H]2c3cc(C(=O)N4CCCC4)n(CCc4ccc(OC)c(Br)c4)c3C[C@H]2CN1C(=O)c1ccccc1	-6.9	i	-23.3	-0.4
CCOC(=O)N/N=C\c1ccc(OC/C=C/c2ccccc2)cc1	-0.2	i	-0.5	-2.4
Cc1cccnc1Nc1nc(-c2ccccc2)cs1	-0.2	i	-4.7	-3.3
CCCCN=Cc1c(C)[nH]n(-c2ccccc2)c1=S	-5.9	i	-14.6	-0.4
O=C(C1=C(O)C(=O)N(Cc2ccco2)C1c1cccnc1)c1cc2ccccc2o1 (stereo not given)	-6.5	-82.1%*	-8.3	-0.7
CCOc1cc(Br)cc(/C=N/NC(=O)c2cccnc2)c1O	-92.1*	i	-67.0*	2.7
CCCCOC(=O)Nc1ccc(S(=O)(=O)Nc2ccc([N+](=O)[O-])cc2)cc1	-7.6	i	-10.9	0.4
Cc1ccc(Cl)cc1N1CCN(S(=O)(=O)c2ccc3c(c2)CC(=O)N3C)CC1	.	i	-10.9	-54.2*
COC(=O)N/N=C/c1cc(Br)ccc1O	-0.8	i	-8.9	2.9
O=C(Nc1ncn[nH]1)c1cccc(S(=O)(=O)N2CCOCC2)c1	17.7	i	-8.6	0.9
CCC1(c2ccccc2)NC(=O)N(CC(=O)Nc2ccccc2N2CCCC2)C1=O (stereo not given)	-68.0*	i	0.0	-1.4
Cc1ccc([N+](=O)[O-])cc1S(=O)(=O)Nc1ccccn1	6.4	i	-3.4	1.3
O=C(CCCCn1c(=O)c2ccccc2n(Cc2ccc(F)cc2)c1=O)NCc1ccco1	-9.1	-99.4%*	-2.4	0.2
SMILES	CtBP-E1A blk	pAkt inh	Six1-Eya2 blk	CCT chaperon mod
COc1ccc(C2/C(=C(/O)c3ccc(F)cc3)C(=O)C(=O)N2CCCN2CCOCC2)cc1OC (stereo not given)	.	i	-1.2	-0.2
CCOC(=O)c1[nH]c(C)c(C(=O)OCC(=O)NC2CCS(=O)(=O)C2)c1C (stereo not given)	1.0	i	11.6	-0.6
COc1ccc(NC(=O)CCc2c(C)nc3nc(C)nn3c2C)cc1	-4.1	-117.5%*	-2.1	-1.5
COc1ccc(NC(=S)NNC(=O)c2nnn(-c3ccccc3)c2C)cc1	6.6	i	-78.4*	-2.2
COc1cc([N+](=O)[O-])cc(/C=N/NC(=O)Cn2cncn2)c1O	.	i	-90.4*	-0.7
COc1ccccc1Cn1c(=S)[nH]c2cc(C(=O)NCC(OC)OC)ccc2c1=O	0.6	i	-0.9	-0.8
O=C(N/N=C/c1ccccn1)c1ccc(N/N=C/c2ccccn2)cc1	8.2	i	4.7	-1.4
O=C(N/N=C/c1cc(Br)ccc1O)c1cccc(N2CCCC2=O)c1	-66.9*	i	-77.5*	-0.6
COC(=O)CSc1ncnc2c1sc1nc(N3CCOCC3)c3c(c12)CCCC3	7.2	i	4.8	-1.7
Cc1ccccc1-c1nc(CN2CCC(C(=O)NCC3CCCO3)CC2)c(C)o1 (stereo not given)	2.9	-118.8%*	0.4	-8.3
Oc1c(CN2CCCCC2)ccc2cccnc12	-93.4*	i	-80.4*	1.5
O=C1NC(c2cccs2)Nc2sc3c(c21)CCCC3 (stereo not given)	-1.6	i	-14.6	-93.8*
Oc1c(N=Nc2nn[nH]n2)ccc2ccccc12	?	i	-76.0*	-1.0
Nc1[nH]n(-c2ccccc2)c(=O)c1N=Nc1ccc2c(c1)OCO2	-21.1	i	?	-1.7
COc1cc(/C=C/C(=O)OCC(=O)NC2CC2)cc(S(=O)(=O)N2CCc3ccccc32)c1OC	-1.7	i	-5.9	-1.2
Fc1ccccc1COc1ccc(/C=N/n2cnnc2)cc1	1.2	i	0.9	-1.8
NC(c1csc(Nc2ncccn2)n1)C1CCCCC1 (stereo not given)	-67.5*	i	?	1.4
CCOC(=O)C1CCCCN1S(=O)(=O)c1ccc2c(c1)CC(C)N2C(=O)C1CCC1 (stereo not given)	.	i	1.2	-2.4
CC(=O)C1=CCC(c2ccccc2Cl)N(S(=O)(=O)c2ccc(C)cc2)C1 (stereo not given)	-12.4	i	1.6	0.8
CCOC(=O)c1c2c3c(cccc3n(C)c1=O)C(=O)c1ccccc1-2	-82.7*	i	-68.6*	-1.5
Nn1c(SC/C=C/c2ccccc2)nnc1-c1ccccn1	-77.8*	i	-75.3*	-2.2
Cc1cc(C(=O)OCC(=O)Nc2ccccc2Br)c(C)o1	14.7	i	13.4	-53.4*
O=C(Nc1ccc(N2CCCCC2)c(Cl)c1)c1ncn[nH]1	0.8	i	-4.0	-7.0
O=C(Oc1c(Cl)cc(Cl)c2cccnc12)c1cccs1	-81.7*	i	-67.1*	-0.3
NC(=S)N=Nc1c(O)cc(O)c2[nH]c(=O)ccc12	-2.9	i	-84.5*	0.2
SMILES	CtBP-E1A blk	pAkt inh	Six1-Eya2 blk	CCT chaperon mod
Nc1cc2[nH]c(=O)c3ccccc3c2cc1[N+](=O)[O-]	-72.2*	i	-72.0*	-8.2
Cc1ccc(-n2nc3c(=O)n(C(C)C(=O)NCCC4=CCCCC4)nc(C)c3c2C)cc1 (stereo not given)	.	i	-0.4	-0.1
Oc1c(Cl)cc(Cl)cc1CNc1ccccn1	?	i	-72.4*	1.5
O=C(NCc1cccc(C(F)(F)F)c1)c1ccc2nc([C@@H]3O[C@H](CO)[C@@H](O)[C@H]3O)[nH]c2c1	0.3	i	5.3	-0.5
Cc1cn([C@H]2C[C@H](O)[C@@H](CNCc3cnc(N4CCOCC4)s3)O2)c(=O)[nH]c1=O	-11.8	i	2.1	2.5
Cc1ccc(CCC(=O)Nc2ccc(C#N)cc2)o1	.	.	-19.5	-102.7*
O=C(CN1C(=O)CCC1=O)Nc1nc(-c2ccccn2)cs1	?	i	-87.6*	-5.5
Brc1ccc(N/N=C(/N=Nc2nn[nH]n2)c2ccccc2)cc1	.	i	?	-1.6
CN(CC(=O)Nc1ccc(Cl)c(Cl)c1)C(=O)CC1OC(=O)c2ccccc21 (stereo not given)	-2.0	i	-5.5	0.1
CCc1ccc(NS(=O)(=O)c2cc3c4c(c2)CCN4C(=O)CC3)cc1	-1.5	i	0.9	-61.2*
